# Sampled rows, rich in hits. Any-hit rate of the full collection: about 12%.
# HP1b chromo inh – HTS for Inhibitors of HP1-beta Chromodomain Interactions with Methylated Histone Tails. AlphaScreen HP1-beta / biotin-H3K9me3 peptide binding. Potency, µM (series often up to 114 µM), usual class: inhibitors. 390,000 compounds, 0.56% hits; further: nearly all actives have a fitted effect of over 70% in size
# Target sequence (P83916 whole entry, looked up): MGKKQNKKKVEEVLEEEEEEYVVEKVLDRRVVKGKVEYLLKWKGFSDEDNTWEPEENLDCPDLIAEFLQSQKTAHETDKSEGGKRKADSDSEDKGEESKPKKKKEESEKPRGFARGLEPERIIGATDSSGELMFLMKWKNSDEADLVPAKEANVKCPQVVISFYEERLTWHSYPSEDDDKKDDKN
#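 Compound inhibition of the preformed complex between 50 nM HP1-beta and 50 nM biotinylated H3K9me3 peptide was read by AlphaScreen. Buffer was PBS pH 7.4 with 0.01% Tween-20. Incubations ran 30 min at room temperature, with 10 ug/mL donor/acceptor beads.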
# G9a block – qHTS Assay for Inhibitors of Histone Lysine Methyltransferase G9a. Potency, µM (highest dose often 102 µM), hits mostly inhibitors. 350,000 compounds, 8.8% hits. G9a H3K9 monomethylation, AlphaScreen, 2 h. Histone-lysine N-methyltransferase EHMT2 (Homo sapiens), Q96KQ7; further: nearly all actives have a fitted effect of over 75% in size
# Target sequence (Q96KQ7 913-1193 limits assumed): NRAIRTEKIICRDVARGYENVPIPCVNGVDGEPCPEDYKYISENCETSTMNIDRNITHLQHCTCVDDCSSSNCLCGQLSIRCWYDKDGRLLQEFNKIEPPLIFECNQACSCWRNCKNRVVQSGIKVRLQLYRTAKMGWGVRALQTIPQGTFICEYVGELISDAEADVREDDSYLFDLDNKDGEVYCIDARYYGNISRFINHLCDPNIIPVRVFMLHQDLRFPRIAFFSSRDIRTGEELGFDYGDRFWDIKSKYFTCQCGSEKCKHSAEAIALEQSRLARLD
#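 AlphaScreen read-out: biotin-H3K9 peptide (500 nM) methylation by 20 nM enzyme with 20 uM SAM, 2 h at room temperature after 15 min compound preincubation; anti-monomethyl H3K9 antibody plus donor/acceptor beads, 10 min dark.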
# BAZ2B inh – qHTS Assay for Inhibitors of BAZ2B; Bromodomain adjacent to zinc finger domain protein 2B (Homo sapiens), Q9UIF8; Potency, µM (highest dose often 114 µM), most hits filed as inhibitors; AlphaScreen BAZ2B-H3K14Ac peptide displacement; 360,000 compounds, 4.4% hits; further: nearly all actives have a fitted effect of over 60% in size
#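 Multi-concentration screen (max 110 uM) measuring displacement of acetylated histone H3 peptide from BAZ2B by AlphaScreen, using 50 nM protein, 50 nM peptide and 10 ug/mL streptavidin donor plus Ni-chelate acceptor beads.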
# JMJD2A Tudor inh – qHTS Assay for Inhibitors of JMJD2A-Tudor Domain; Lysine-specific demethylase 4A (Homo sapiens), O75164; AlphaScreen JMJD2A-Tudor / H3K4me3 peptide binding; Potency, µM (titrated, usually from 114 µM), hits mostly inhibitors; 390,000 compounds, 4.4% hits; AID 504339, 2011; further: nearly all actives have a fitted effect of over 50% in size
# PLK1 PBD block – qHTS for Inhibitors of PLK1-PDB (polo-like kinase 1 - polo-box domain): Primary Screen | Serine/threonine-protein kinase PLK1 (Homo sapiens), P53350 | 360,000 compounds, 2.8% hits | Plk1 PBD binding of FITC phosphopeptide, fluorescence polarization | AID 720504, 2013 | Potency, µM, actives largely listed as inhibitors; further: series mostly up to about 57 µM; nearly all actives have a fitted effect of over 65% in size
# Sfp inh – qHTS Assay for Inhibitors of Bacillus subtilis Sfp phosphopantetheinyl transferase (PPTase); 4'-phosphopantetheinyl transferase ffp (Bacillus subtilis), Q9F4F7; Biochemical Sfp PPTase activity, qHTS; Potency, µM, hits mostly inhibitors; 310,000 compounds, 3.5% hits; AID 1490, 2009;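 further: the enzyme is Sfp with the accession as filed and its product quenches rhodamine fluorescence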
#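 Step 1, compound plus 15 nM Sfp-PPTase, 15 min, room temperature. Step 2, add rhodamine-CoA (5 uM) and BHQ-2-YbbR (12.5 uM). Step 3, read 525/598 nm fluorescence at 0 and 30 min.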
# A number is an active result; n = inactive; u = inconclusive; x = no result given; [ ] = remark or other dose. The call rests on the fitted dose curve; in most records, active means well fitted curve in the direction sought with a large enough effect; inconclusive means small, poorly fitted or top-dose-only effect, or another doubt; inactive means no such curve, though single readings can be large; an effect the other way counts as inactive or inconclusive.
SMILES,HP1b chromo inh,G9a block,BAZ2B inh,JMJD2A Tudor inh,PLK1 PBD block,Sfp inh
COc1ccccc1CNc1ncnc2ccc(-c3ccc(C(=O)N(C)C)cc3)cc12,x,n[0.501 µM],x,x,x,n
CC(=O)c1ccc(NS(=O)(=O)c2ccc3[nH]c4c(c3c2)CCCCCC4)cc1,n,n,u,n,x,x
Cc1ncc(CO)c(/C=N/NC(=O)c2cc(Br)ccc2O)c1O,n,n,11µM,79µM,n,n
CC(=O)c1cc(CC=C(C)C)c(O)c(CC=C(C)C)c1O,n,n[12.7 µM],n,n,n,n
CN(C)c1cc2c(c(N(C)C)c1)C(=O)c1ccccc1C2=O,u,10µM,8.91µM,u,n,u
CCN(C(=O)COC(=O)c1ccc(F)c(S(=O)(=O)N2CCOCC2)c1)C1CCS(=O)(=O)C1 (centres undefined),n,x,n,n,n,n
COc1ccc(OC)c(CNC(=O)CN2N=C(c3ccc(Cl)cc3)CCC2=O)c1,n,n,n,n,x,x
OC(COc1ccc(Cl)c2ccccc12)CN1CCN(c2ccccn2)CC1 (centres undefined),u,n[12.7 µM],u,u,n,79µM
CCOc1ccccc1NC(=O)CSc1nncc2ccccc12,n,n,n,n,n,n
CNCCCCOc1ccc(C(C)(C)C)cc1Cl,u,14µM,u,5.6µM,n,n
O=C(CCC1N=C2c3ccccc3N=C(SCc3ccccc3Cl)N2C1=O)NCCc1ccccc1 (centres undefined),n,u,n,n,x,x
CCOc1cccc(C2C(C(=O)c3ccco3)=C(O)C(=O)N2c2nnc(C)s2)c1 (centres undefined),n,u,u,u,n,x
BrC(=C\c1ccccc1)/C=N/N1CCN(c2ccccn2)CC1,n,28µM,79µM,n,n,n
COc1ccc(C(=O)Nc2ccccc2C(=O)NC2CC2)c(OC)c1OC,x,x,x,x,n,x
CCC(=O)NC(c1ccccc1OC)c1ccc2cccnc2c1O (centres undefined),n,n,25.1µM,56.2µM,n,n
O=C(O)c1cccc(-c2ccc(/C=N/n3cnnc3)o2)c1,n,n,n,n,n,n
CC(c1ccccc1)N1C(=O)c2cccnc2C1=O (centres undefined),n,n,u,n,n,n
Cc1ccc(C)c(N2N=C(C(=O)OCc3nnc(-c4ccccc4)o3)CCC2=O)c1,n,n[2.33 µM],n,n,n,x
O=C(NNc1nc2cc3c(cc2s1)OCCO3)c1ccccc1,n,40µM,n,n,n,n
CC(C)(C)C(=O)C(Cl)C(=O)Nc1ccccc1 (centres undefined),n,u,n,n,11µM,45µM
O=C(CCN1CCc2ccccc2C1)c1ccc2c(c1)OCCO2,n,8.9µM,n,n,24µM,45µM
CCOc1ccccc1CN1CCN(Cc2[nH]c3ccccc3c2C)CC1CCO (centres undefined),n,71µM,n,u,n,n
O=C(/C=C/c1ccco1)Nc1ccccc1C(=O)Nc1cccc(C(=O)O)c1,n,50µM,n,n,n,u
CC(O)(C#CCN1CCCCCC1)c1ccccc1 (centres undefined),n,50µM,n,n[11.4 µM],30µM,n
COc1ccccc1CN1CN(S(=O)(=O)c2ccccc2)c2nc3ccccc3nc21,n,32µM,n,n[11.4 µM],u,n
SMILES,HP1b chromo inh,G9a block,BAZ2B inh,JMJD2A Tudor inh,PLK1 PBD block,Sfp inh
COCCNc1nc(NCc2ccccc2)c2cnn(C)c2n1,n,u,n,n,n,n
C[C@H](Cn1cnc2c(N)ncnc21)OCP(=O)(O)O,x,n[12.7 µM],x,x,x,n
COc1cccc(OCc2cc(C(=O)NCc3cnc4ccccn34)no2)c1,n,n,n,n,n,n
CCCCn1c(=O)n(-c2ccc(Br)cc2F)c(=O)c2c3c(sc21)CN(C(C)=O)CC3,n,n,n,n,x,x
Cc1ccc(C2CC(=O)Oc3ccc(C(C)(C)C)cc32)cc1 (centres undefined),x,n,x,x,x,n
CC1(C)Cc2c(sc3[nH]c(=S)n(Cc4ccco4)c(=O)c23)CO1,n,50µM,n,u,u,14µM
COc1ccc(NC(=O)CN(C)C(=O)c2cc(C)on2)cc1,n,n,n,n,n,x
COc1cc(CNCc2cccnc2)ccc1OCC(=O)NC(C)(C)C,n,u,n,n,n,n
Cc1ccc(C(=O)N/C(=C/c2ccco2)C(=O)Nc2cccc(C(=O)O)c2)cc1,n,x,n,79.4µM,n,44.7µM
Cc1cc(NC(=O)CCCn2cnc([N+](=O)[O-])n2)no1,n,n,n,n[11.4 µM],12µM,n
COCCNC(=O)c1cc(-c2ccccc2C)nn1CC1CC(c2cccnc2)=NO1 (centres undefined),n,x,x,n,n,x
CC1(C(=O)OCC(=O)Nc2ccc(C(N)=O)cc2)CC1(Cl)Cl (centres undefined),n,n,n,n,n,n
Cc1ccc(S(=O)(=O)N2CCOCC2)cc1NC(=O)c1cc([N+](=O)[O-])ccc1N1CCOCC1,n,56µM,n,n,n,x
CC1C/C(=C/c2ccco2)C(=O)/C(=C/c2ccco2)C1 (centres undefined),x,13µM,35µM,x,x,u
O=C(Nc1cccc([N+](=O)[O-])c1)Nc1ccc2c(c1)CCC2,n,n,n,n,n,n
Cc1ccc(CNC(=O)CCS(=O)(=O)c2ccc3c(c2)NC(=O)CO3)cc1,n,n,n,u,26.7µM,n
CSc1nnc(-c2ccccc2)n1N,n,n,n,n,n,n
COc1ccc2oc(C(=O)OCC(=O)Nc3ccc(NC(C)=O)cc3)c(C)c2c1,n,n[0.501 µM],n,n,n,x
COc1ccc(Cl)cc1NC(=O)CN(C)C(=O)c1cc2ccccc2cc1O,n,50µM,u,n,n,x
Cc1noc(-c2ccc(-c3noc(-c4ccc(C(F)(F)F)cc4)n3)cc2)n1,n,n,n,n,x,x
COC(=O)c1cn(C(=O)c2ccc(C)cc2)c2ccccc12,n,n,n,u,18.9µM,u

# Screening data as filed in PubChem.
